Experimental data reported in PubChem BioAssay.
Where “and” joins values, the source holds several entries; their conditions need not be identical. Equal values may be shown once. Calls of active or inactive are those of the source. No stated cut-off is given here; in the data, active means inhibition above about 80%; inactive means the rest.

Assay: growth inhibition, single agent or in combination, cell-based, chromothripsis tumors, cisplatin or BGB combos (AID 1671449);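 further: cells exposed for 96 hours; 0% = vehicle DMSO and 100% = killing by high DMSO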
Conditions: LFS_MB_P medulloblastoma cells, measured here: combination with cisplatin, at 5 µM, stronger effect = higher value

Compound | inhibition
COc1cc([C@@H]2c3cc4c(cc3[C@@H](O[C@@H]3O[C@@H]5CO[C@@H](c6cccs6)O[C@H]5[C@H](O)[C@H]3O)[C@H]3COC(=O)[C@H]23)OCO4)cc(OC)c1O | 28.9% and -5.22%
N=c1ccn2c(n1)O[C@H]1[C@H](O)[C@@H](CO)O[C@H]12 | 86.6%
COc1cc(NS(C)(=O)=O)ccc1Nc1c2ccccc2nc2ccccc12 | 41.8% and 26.1%

Assay: growth inhibition, single agent and combos, cell-based, chromothripsis tumors, cisplatin or BGB combos (AID 1671450);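 further: cells exposed to compound for four days; 0% = vehicle DMSO and 100% = cell killing by high DMSO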
Conditions: HDN33 neuroblastoma cells, BGB combo, at 5 µM, stronger effect = higher value

Compound | inhibition
COc1cc([C@@H]2c3cc4c(cc3[C@@H](O[C@@H]3O[C@@H]5CO[C@@H](c6cccs6)O[C@H]5[C@H](O)[C@H]3O)[C@H]3COC(=O)[C@H]23)OCO4)cc(OC)c1O | 78% and 92.3%
N=c1ccn2c(n1)O[C@H]1[C@H](O)[C@@H](CO)O[C@H]12 | 85.1%
COc1cc(NS(C)(=O)=O)ccc1Nc1c2ccccc2nc2ccccc12 | 88.5% and 63.3%

Same assay, conditions: HDN33 neuroblastoma cells, at 0.5 µM, stronger effect = higher value

Compound | inhibition
COc1cc([C@@H]2c3cc4c(cc3[C@@H](O[C@@H]3O[C@@H]5CO[C@@H](c6cccs6)O[C@H]5[C@H](O)[C@H]3O)[C@H]3COC(=O)[C@H]23)OCO4)cc(OC)c1O | 53.6% (inactive) and 64.1% (inactive)
N=c1ccn2c(n1)O[C@H]1[C@H](O)[C@@H](CO)O[C@H]12 | 76.6% (inactive)
COc1cc(NS(C)(=O)=O)ccc1Nc1c2ccccc2nc2ccccc12 | 50.8% (inactive) and 41.9% (inactive)

Same assay, conditions: HDN33 neuroblastoma cells, cisplatin combo, at 5 µM, stronger effect = higher value

Compound | inhibition
COc1cc([C@@H]2c3cc4c(cc3[C@@H](O[C@@H]3O[C@@H]5CO[C@@H](c6cccs6)O[C@H]5[C@H](O)[C@H]3O)[C@H]3COC(=O)[C@H]23)OCO4)cc(OC)c1O | 82.1% and 93.8%
N=c1ccn2c(n1)O[C@H]1[C@H](O)[C@@H](CO)O[C@H]12 | 80.9%
COc1cc(NS(C)(=O)=O)ccc1Nc1c2ccccc2nc2ccccc12 | 68.8% and 65.8%

Same assay, conditions: HDN33 neuroblastoma cells, measured here: with BGB IC20 combination, at 0.5 µM, stronger effect = higher value

Compound | inhibition
COc1cc([C@@H]2c3cc4c(cc3[C@@H](O[C@@H]3O[C@@H]5CO[C@@H](c6cccs6)O[C@H]5[C@H](O)[C@H]3O)[C@H]3COC(=O)[C@H]23)OCO4)cc(OC)c1O | 46.9% and 59.7%
N=c1ccn2c(n1)O[C@H]1[C@H](O)[C@@H](CO)O[C@H]12 | 82.4%
COc1cc(NS(C)(=O)=O)ccc1Nc1c2ccccc2nc2ccccc12 | 51.3% and 43.7%

Same assay, conditions: HDN33 neuroblastoma cells, measured here: with cisplatin IC20 combination, at 0.5 µM, stronger effect = higher value

Compound | inhibition
COc1cc([C@@H]2c3cc4c(cc3[C@@H](O[C@@H]3O[C@@H]5CO[C@@H](c6cccs6)O[C@H]5[C@H](O)[C@H]3O)[C@H]3COC(=O)[C@H]23)OCO4)cc(OC)c1O | 51% and 63.1%
N=c1ccn2c(n1)O[C@H]1[C@H](O)[C@@H](CO)O[C@H]12 | 69.1%
COc1cc(NS(C)(=O)=O)ccc1Nc1c2ccccc2nc2ccccc12 | 45.8% and 24%
